Measurements reported in ChEMBL document CHEMBL2218924, “A broad activity screen in support of a chemogenomic map for kinase signalling research and drug discovery” (Biochem J, 2013).

Target: Insulin receptor-related protein (Homo sapiens) (UniProt P14616)
Settings: at 1 µM

Sequence of Insulin receptor-related protein (Homo sapiens) (P14616 27-742 limits assumed): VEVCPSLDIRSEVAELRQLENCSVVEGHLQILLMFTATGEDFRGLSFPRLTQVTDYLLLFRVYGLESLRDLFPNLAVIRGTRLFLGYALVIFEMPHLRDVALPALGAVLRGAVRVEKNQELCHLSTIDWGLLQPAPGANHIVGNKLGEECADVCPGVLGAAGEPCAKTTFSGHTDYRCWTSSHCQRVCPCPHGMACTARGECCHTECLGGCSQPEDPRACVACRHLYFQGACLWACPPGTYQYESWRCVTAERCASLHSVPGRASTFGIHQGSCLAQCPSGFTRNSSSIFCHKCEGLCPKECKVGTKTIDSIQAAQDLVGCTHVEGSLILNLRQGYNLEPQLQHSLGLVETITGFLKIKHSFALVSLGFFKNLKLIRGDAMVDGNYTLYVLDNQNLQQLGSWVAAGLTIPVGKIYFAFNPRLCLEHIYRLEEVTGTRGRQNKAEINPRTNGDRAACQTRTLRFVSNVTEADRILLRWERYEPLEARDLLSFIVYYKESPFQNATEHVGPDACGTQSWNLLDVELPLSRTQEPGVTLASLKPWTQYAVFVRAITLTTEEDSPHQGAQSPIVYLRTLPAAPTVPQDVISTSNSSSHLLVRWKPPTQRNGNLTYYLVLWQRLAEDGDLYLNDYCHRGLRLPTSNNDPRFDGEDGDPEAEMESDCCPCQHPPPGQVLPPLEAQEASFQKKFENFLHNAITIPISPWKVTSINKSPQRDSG
Sequence of Insulin receptor-related protein (Homo sapiens) (P14616 747-1297 limits assumed): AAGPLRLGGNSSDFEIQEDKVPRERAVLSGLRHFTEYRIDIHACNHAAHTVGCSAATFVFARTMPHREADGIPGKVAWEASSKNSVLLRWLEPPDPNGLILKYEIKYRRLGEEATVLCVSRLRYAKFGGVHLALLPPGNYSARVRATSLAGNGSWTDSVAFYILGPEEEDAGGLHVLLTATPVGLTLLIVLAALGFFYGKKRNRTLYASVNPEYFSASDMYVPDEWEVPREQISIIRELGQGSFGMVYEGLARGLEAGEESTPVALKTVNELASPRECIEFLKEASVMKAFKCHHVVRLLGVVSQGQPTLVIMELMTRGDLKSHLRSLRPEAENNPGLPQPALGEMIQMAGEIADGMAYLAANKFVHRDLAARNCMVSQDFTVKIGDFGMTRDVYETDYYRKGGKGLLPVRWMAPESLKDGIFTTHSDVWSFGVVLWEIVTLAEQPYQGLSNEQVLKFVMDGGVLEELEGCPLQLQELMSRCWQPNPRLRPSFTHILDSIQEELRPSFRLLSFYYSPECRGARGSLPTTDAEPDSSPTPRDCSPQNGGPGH

Compared with `Cn1cc(/C=C2\C(=O)Nc3ccc(S(N)(=O)=O)cc32)c2ccccc21`, `CC(=O)O/N=C1\C(=C2\C(=O)Nc3cc(Br)ccc32)Nc2ccccc21` is lower in residual activity: 124% for the first, 109% for the second.

First: COc1cc2ncnc(Nc3ccc(Oc4ccccc4)cc3)c2cc1OC
Second: COc1cc2ncc(-c3ccccc3)nc2cc1OC
The residual activity of the first is lower: 82% for the first, 137% for the second.

First: O=c1cc(-c2cccc3c2Sc2ccccc2S3)oc(N2CCOCC2)c1
Second: O=C1c2ccccc2-[n+]2ccc3c([nH]c4ccccc43)c21
The residual activity of the first is higher: 119% for the first, 101% for the second.

Going from `N#C/C(=C(\N)Sc1ccc(N)cc1)c1ccccc1C(F)(F)F` to `O=C(Nc1cccc(Nc2nccc(Nc3cccc(C(F)(F)F)c3)n2)c1)C1CC1`, the residual activity falls from 105% to 13%.

Compared with `CN(C)CCCn1cc(C2=C(c3c[nH]c4ccccc34)C(=O)NC2=O)c2ccccc21`, `O=Nc1c(-c2c(O)[nH]c3ccccc23)[nH]c2ccccc12` is lower in residual activity: 137% for the first, 2% for the second.

First: c1ccc(-c2n[nH]cc2-c2ccnc3ccccc23)nc1
Second: Cc1cc(Nc2nc(-c3ccccc3)nc3ccccc23)n[nH]1
The residual activity of the first is higher: 132% for the first, 8% for the second.

Compared with `CO[C@@H]1[C@H](N(C)C(=O)c2ccccc2)C[C@H]2O[C@]1(C)n1c3ccccc3c3c4c(c5c6ccccc6n2c5c31)C(=O)NC4`, `O=C(O)c1ccc2c3c1cccc3c(=O)n1c3ccccc3nc21` is higher in residual activity: 98% for the first, 125% for the second.

First: N#CC(C#N)=C(N)/C(C#N)=C/c1ccc(O)cc1
Second: Oc1ccc(Nc2nc(-c3ccc(Cl)cc3)cs2)cc1
The residual activity of the first is higher: 142% for the first, 115% for the second.

Going from `N#Cc1cnc2cnc(NCc3cccnc3)cc2c1Nc1ccc(F)c(Cl)c1` to `CC#CC(=O)Nc1cc2c(Nc3ccc(F)c(Cl)c3)ncnc2cn1`, the residual activity rises from 90% to 127%.

Going from `Cn1cnc2cc3c(Nc4cccc(Br)c4)ncnc3cc21` to `CCC(=O)Nc1ccc2ncnc(Nc3cccc(Br)c3)c2c1`, the residual activity falls from 125% to 111%.

Going from `O=c1c2ccccc2[nH]c(=S)n1CCN1CCC(=C(c2ccc(F)cc2)c2ccc(F)cc2)CC1` to `O=[N+]([O-])c1ccc(-c2nc(-c3ccc(F)cc3)c(-c3ccncc3)[nH]2)cc1`, the residual activity rises from 120% to 124%.

Compared with `CC[n+]1c(/C=C/N(C)c2ccccc2)n(-c2ccccc2)c2ccc(-c3nc4ccccc4s3)cc21`, `c1ccc(-c2n[nH]c3c2oc2ccccc23)cc1` is higher in residual activity: 111% for the first, 141% for the second.

First: Cc1cc2ncc(-c3ccccc3)nc2cc1C
Second: Cc1cccc(-c2[nH]c(C(C)(C)C)nc2-c2ccc3c(c2)OCO3)n1
The residual activity of the first is higher: 124% for the first, 104% for the second.

First: CCN(CC)C(=O)c1ccc(Nc2nc(OCC3CCCCC3)c3nc[nH]c3n2)cc1
Second: N#CCCc1ccc2c(c1)-c1[nH]c3ccc([N+](=O)[O-])cc3c1CC(=O)N2
The residual activity of the first is lower: 69% for the first, 100% for the second.

Work on `O=C1Nc2ccc(Br)cc2/C1=C\c1cc2c([nH]1)CCCC2` yielded a residual activity of 114%.

Target: Insulin receptor-related protein (Homo sapiens) (UniProt P14616)
Settings: at 10 µM

First: Cn1cc(/C=C2\C(=O)Nc3ccc(S(N)(=O)=O)cc32)c2ccccc21
Second: CC(=O)O/N=C1\C(=C2\C(=O)Nc3cc(Br)ccc32)Nc2ccccc21
The residual activity of the first is lower: 35% for the first, 92% for the second.

First: COc1cc2ncnc(Nc3ccc(Oc4ccccc4)cc3)c2cc1OC
Second: COc1cc2ncnc(Nc3ccc(NC(=O)c4ccccc4)cc3)c2cc1OC
The residual activity of the first is higher: 81% for the first, 79% for the second.

First: O=c1cc(-c2cccc3c2Sc2ccccc2S3)oc(N2CCOCC2)c1
Second: O=C1c2ccccc2-[n+]2ccc3c([nH]c4ccccc43)c21
The residual activity of the first is higher: 96% for the first, 92% for the second.

`Oc1ccc(-c2nc(-c3ccc(F)cc3)c(-c3ccncc3)[nH]2)cc1` and `O=[N+]([O-])c1ccc(-c2nc(-c3ccc(F)cc3)c(-c3ccncc3)[nH]2)cc1` are the same in residual activity: 98% for the first, 98% for the second.

First: N#C/C(=C(\N)Sc1ccc(N)cc1)c1ccccc1C(F)(F)F
Second: O=C(Nc1cccc(Nc2nccc(Nc3cccc(C(F)(F)F)c3)n2)c1)C1CC1
The residual activity of the first is higher: 101% for the first, 1% for the second.

Going from `CN(C)CCCn1cc(C2=C(c3c[nH]c4ccccc34)C(=O)NC2=O)c2ccccc21` to `O=Nc1c(-c2c(O)[nH]c3ccccc23)[nH]c2ccccc12`, the residual activity falls from 75% to 1%.

Compared with `c1ccc(-c2n[nH]cc2-c2ccnc3ccccc23)nc1`, `Cc1cc(Nc2nc(-c3ccccc3)nc3ccccc23)n[nH]1` is lower in residual activity: 79% for the first, 1% for the second.

Going from `CO[C@@H]1[C@H](N(C)C(=O)c2ccccc2)C[C@H]2O[C@]1(C)n1c3ccccc3c3c4c(c5c6ccccc6n2c5c31)C(=O)NC4` to `O=C(O)c1ccc2c3c1cccc3c(=O)n1c3ccccc3nc21`, the residual activity rises from 57% to 98%.

First: N#CC(C#N)=C(N)/C(C#N)=C/c1ccc(O)cc1
Second: Oc1ccc(Nc2nc(-c3ccc(Cl)cc3)cs2)cc1
The residual activity of the first is lower: 76% for the first, 85% for the second.

Compared with `N#Cc1cnc2cnc(NCc3cccnc3)cc2c1Nc1ccc(F)c(Cl)c1`, `CC#CC(=O)Nc1cc2c(Nc3ccc(F)c(Cl)c3)ncnc2cn1` is lower in residual activity: 89% for the first, 86% for the second.

First: Cn1cnc2cc3c(Nc4cccc(Br)c4)ncnc3cc21
Second: CCC(=O)Nc1ccc2ncnc(Nc3cccc(Br)c3)c2c1
The residual activity of the first is lower: 78% for the first, 79% for the second.

First: O=c1c2ccccc2[nH]c(=S)n1CCN1CCC(=C(c2ccc(F)cc2)c2ccc(F)cc2)CC1
Second: N#CCCc1ccc2c(c1)-c1[nH]c3ccc([N+](=O)[O-])cc3c1CC(=O)N2
The residual activity of the first is lower: 71% for the first, 81% for the second.

Compared with `CC[n+]1c(/C=C/N(C)c2ccccc2)n(-c2ccccc2)c2ccc(-c3nc4ccccc4s3)cc21`, `c1ccc(-c2n[nH]c3c2oc2ccccc23)cc1` is lower in residual activity: 87% for the first, 73% for the second.

First: Cc1cc2ncc(-c3ccccc3)nc2cc1C
Second: COc1cc2ncc(-c3ccccc3)nc2cc1OC
The residual activity of the first is lower: 71% for the first, 80% for the second.

Compared with `Cc1cccc(-c2[nH]c(C(C)(C)C)nc2-c2ccc3c(c2)OCO3)n1`, `c1ccc2c(-c3ccncc3)c[nH]c2c1` is lower in residual activity: 88% for the first, 83% for the second.

First: CCN(CC)C(=O)c1ccc(Nc2nc(OCC3CCCCC3)c3nc[nH]c3n2)cc1
Second: O=C1Nc2ccc(Br)cc2/C1=C\c1cc2c([nH]1)CCCC2
The residual activity of the first is lower: 1% for the first, 63% for the second.
